Assay results reported in PubChem BioAssay AID1259421 (Broad Institute, 2018).
Several values for one entry are separate records, joined by “and”; a condition that tells them apart may be missing. Equal values may be shown once. Screen size: about 6,400 compounds; about 610 (9.5%) were called active. Rule as the data show it: active = activity change below about -70%; inconclusive = no clear call, values can overlap the other calls; inactive = above that. Many of the other results were omitted from the sample, so actives are more common in it than they were. More than one record can exist for a structure, and the calls need not agree.

Assay: T. gondii ME49Luc in HeLa cells, luciferase assay, 72 h, no IFN-y (AID 1259421)
Settings: stronger effect = lower value, concentration not given here

Row | Compound | activity change, negative = inhibition
1 | CCCCCC(=O)O[C@]1(C(C)=O)CCC2C3CCC4=CC(=O)CC[C@]4(C)C3CC[C@@]21C (stereo not given in full) | -76.9% (active)
2 | O=C(Cc1ccc(-c2ccc(OCCN3CCOCC3)cc2)cn1)NCc1ccccc1 | -55.5% (inactive)
3 | COC(=O)C[C@](O)(CCCC(C)(C)O)C(=O)O[C@@H]1C(OC)=C[C@]23CCCN2CCc2cc4c(cc2[C@H]13)OCO4 | -83.4% (active) and -83.9% (active) and -85.7% (active)
4 | N[C@@H]1CCCC[C@H]1N.O=C(O)C(=O)O.[Pt] | 10.5% (inactive)
5 | O/N=C/c1cc[n+](COC[n+]2ccc(/C=N/O)cc2)cc1 | 8.88% (inactive)
6 | C=CC(=O)Nc1cccc(Nc2nc(Nc3ccc(NC4CN(CCF)C4)cc3OC)ncc2C(F)(F)F)c1 | -9.1% (inactive)
7 | CC(=O)O[C@@H]1c2c(ccc3ccc(=O)oc23)OC(C)(C)[C@@H]1OC(=O)CC(C)C | -2.35% (inactive)
8 | C[C@@H]1C(SC2CN(C3=NCCS3)C2)=C(C(=O)OCOC(=O)C(C)(C)C)N2C(=O)[C@H]([C@@H](C)O)[C@H]12 | 3.05% (inactive)
9 | NC(N)=NCCC[C@@H](N)C(=O)O | 13.4% (inactive)
10 | CC[C@@H](C(=O)O)[C@@H]1O[C@@H]([C@@H](C)[C@H](O)[C@H](C)C(=O)[C@H](CC)[C@H]2O[C@]3(C=C[C@@H](O)[C@]4(CC[C@@](C)(C5CC[C@](O)(CC)[C@H](C)O5)O4)O3)[C@H](C)C[C@@H]2C)[C@@H](C)C[C@H]1C (stereo not given in full) | -82.4% (active)
11 | O=C(O)[C@H](O)[C@@H](O)[C@H](O)[C@H](O)CO | -60.2% (inactive)
12 | CC(C)(C)CC(C)(C)c1ccc(O)c(-n2nc3ccccc3n2)c1 | 47.6% (inactive)
13 | C=C1C(=O)[C@]23[C@H](O)[C@H]1CC[C@@H]2[C@@]12CO[C@]3(O)C[C@@H]1C(C)(C)CC[C@@H]2O | -77.5% (active) and 3.05% (inactive)
14 | OC[C@@H](O)[C@@H](O[C@@H]1O[C@H](CO)[C@H](O)[C@H](O)[C@H]1O)[C@H](O)[C@@H](O)CO | 24% (inactive)
15 | O=P(O)(O)OC[C@H]1OC(O)[C@H](O)[C@@H](O)[C@@H]1O (stereo not given in full) | 7.08% (inactive)
16 | COc1ccc(/C=C\c2cc(OC)c(OC)c(OC)c2)cc1OP(=O)(O)O | -67.2% (inactive)
17 | Oc1ccc(-c2nc(-c3ccc(F)cc3)c(-c3ccncc3)[nH]2)cc1 | -91.7% (active) and -92.7% (active)
18 | C=CC(=O)Nc1cccc(OC)c1 | 7.29% (inactive)

Row | Compound | activity change, negative = inhibition
19 | COc1cc(NS(C)(=O)=O)ccc1Nc1c2ccccc2nc2ccccc12 | -35.3% (inactive) and -53.5% (inactive)
20 | CC(=O)[C@H]1CCC2C3CC=C4C[C@@H](O)CC[C@]4(C)C3CC[C@@]21C (stereo not given in full) | 1.09% (inactive)
21 | CC(=O)[C@@]1(O)CCC2C3C[C@H](C)C4=CC(=O)C=CC4(C)[C@@]3(F)[C@@H](O)C[C@@]21C (stereo not given in full) | 10% (inactive) and 7.34% (inactive)
22 | N[C@H](C(=O)O)[C@H](O)c1ccc(O)c(O)c1 | -6.51% (inactive)
23 | COc1ccc2c(c1)CCC1C2CC[C@@]2(C)C1CC[C@@H]2O (stereo not given in full) | -9.49% (inactive)
24 | C=C1/C(=C/C=C2\CCC[C@]3(C)[C@@H]([C@H](C)/C=C/[C@@H](C)C(C)C)CC[C@@H]23)C[C@@H](O)C[C@@H]1O | -75% (active)
25 | CC(C)(O)[C@H]1CC[C@@](C)([C@H]2[C@@H](O)C[C@@]3(C)[C@@H]4C[C@H](O[C@@H]5O[C@H](CO)[C@@H](O)[C@H](O)[C@H]5O)[C@H]5C(C)(C)[C@@H](O[C@@H]6OC[C@@H](O)[C@H](O)[C@H]6O)CC[C@@]56C[C@@]46CC[C@]23C)O1 | 3% (inactive)
26 | CCCCCN=c1ccn(Cc2ccccc2)c2ccccc12 | -3.35% (inactive)
27 | Cc1ncc(-c2ccnc(Nc3ccc(S(C)(=O)=O)cc3)n2)n1C(C)C | -84.5% (active)
28 | Nc1c(S(=O)(=O)O)cc(Nc2cccc3ccccc23)c2c1C(=O)c1ccccc1C2=O | 5.63% (inactive)
29 | OC[C@H]1O[C@H](O)C[C@@H](O)[C@@H]1O | -36.7% (inactive)
30 | CN(C)C(=S)SC(=S)N(C)C | 39.1% (inactive)
31 | C=C[C@@]1(C)CC(=O)[C@@]2(O)[C@](C)(O1)[C@@H](OC(C)=O)[C@@H](O)C1C(C)(C)CC[C@H](O)[C@@]12C (stereo not given in full) | 6.95% (inactive)
32 | C=C[C@]1(C)C[C@@H](OC(=O)CSC(C)(C)CNC(=O)[C@H](N)C(C)C)[C@@]2(C)[C@H](C)CC[C@]3(CCC(=O)[C@H]32)[C@@H](C)[C@@H]1O | -20.2% (inactive)
33 | N#CC(c1ccnc(OCc2ccc(CN3CCOCC3)cc2)n1)c1nc2ccccc2s1 (stereo not given) | -29.2% (inactive)
34 | C=CC(=O)Nc1ccc(OC)cc1 | 7.75% (inactive)
35 | CC(=O)O[C@H]1C[C@@H](OC(C)=O)C(C)(C)C2C[C@@H](OC(C)=O)[C@]3(C)C(CC[C@@]4(C)[C@H](c5ccoc5)OC(=O)[C@H]5O[C@]543)[C@]21C (stereo not given in full) | 0.452% (inactive)
